# Compound activity (PubChem BioAssay)
# DAX1 inh-1 – inhibitors of DAX1 repression of SF-1 activated StAR promoter; HEK293T StAR-luciferase reporter, SF-1/DAX-1 repression relief; inhibition, % at 6.8 µM; actives 1.1% (n = 370,000);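 active = inhibition above the mean over all tested compounds plus 3 SD, cut at about 3.6% in these data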;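 note: 0% = DAX-1 cells with DMSO and 100% = cells lacking DAX-1 with DMSO; higher inhibition means more luminescence from relief of DAX-1 repression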
# ssDAF-12 act – activators of S. stercoralis DAF-12 nuclear receptor; HEK293 ssDAF-12/GRIP1 lit1-tk-luc reporter, luminescence; % of 3 µM dafachronic acid response; activation, % at 6.8 µM; actives 1% (n = 370,000); AID 652126;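 active = activation above the mean over all tested compounds plus 3 SD, cut at about 0.9% in these data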;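 note: 0% = DMSO-only wells and 100% = 3 µM delta7-dafachronic acid wells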
# hcDAF-12 act – activators of H. contortus DAF-12 nuclear receptor. HEK293 hcDAF-12 lit1-tk-luc reporter, luminescence; 0% DMSO, 100% Δ7-dafachronic acid. activation, % at 6.8 µM. actives 1.4% (n = 370,000);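 active = activation above the mean of all tested compounds plus 3 SD, cut at about 5.5% in these data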;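 note: 100% = response to 3 µM Δ7-dafachronic acid high control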
# hgDAF12 agonist – agonists of H. glycines DAF-12 nuclear receptor. actives 1.8% (n = 370,000). activation, % at 6.8 µM. HEK293 GAL4-hgDAF12 UAS-luciferase reporter, agonist luminescence; normalized to butyrate control;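 active = activation above a cutoff set at the mean of all screened compounds plus 3 SD, cut at about 10% in these data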;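 note: 0% = DMSO wells and 100% = sodium butyrate wells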
# DAX1 inh-2 – NR0B1 (DAX1) inhibition. P51843. actives 0.99% (n = 340,000). inhibition, % at 6.75 µM. HEK293 Gal4-DAX1 luciferase reporter, luminescence;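 active = inhibition above the mean over all tested compounds plus 3 SD, cut at about 4.2% in these data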;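 note: 0% = DAX1-transfected cells with DMSO and 100% = empty-vector control cells with DMSO; inhibition shows as a rise in luminescence from relieved DAX1 repression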
# SMARCA2 act – SMARCA2 function activation, primary screen; MG213 cells, MMTV-luciferase reporter, dexamethasone, overnight; activation, % at 9.1 µM; actives 1% (n = 370,000); in the data active = activation above about 7.8%;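 note: 0% = vehicle wells and 100% = reference activator wells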
# DAX1 inh confirm – confirmation of human DAX1 (NR0B1) inhibitors; shares compounds with DAX1 inh-1; HEK293T StAR-promoter luciferase reporter, SF-1/DAX-1 repression; inhibition, % at 6.8 µM; actives 87% (n = 2,400);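 active = inhibition above the average of every tested compound plus 3 SD, cut at about 3.8% in these data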;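 note: 0% = DAX-1 cells with DMSO and 100% = no DAX-1 control cells with DMSO; active compounds raise luminescence by relieving repression of the StAR reporter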
# Target sequence (P51843 whole entry, looked up): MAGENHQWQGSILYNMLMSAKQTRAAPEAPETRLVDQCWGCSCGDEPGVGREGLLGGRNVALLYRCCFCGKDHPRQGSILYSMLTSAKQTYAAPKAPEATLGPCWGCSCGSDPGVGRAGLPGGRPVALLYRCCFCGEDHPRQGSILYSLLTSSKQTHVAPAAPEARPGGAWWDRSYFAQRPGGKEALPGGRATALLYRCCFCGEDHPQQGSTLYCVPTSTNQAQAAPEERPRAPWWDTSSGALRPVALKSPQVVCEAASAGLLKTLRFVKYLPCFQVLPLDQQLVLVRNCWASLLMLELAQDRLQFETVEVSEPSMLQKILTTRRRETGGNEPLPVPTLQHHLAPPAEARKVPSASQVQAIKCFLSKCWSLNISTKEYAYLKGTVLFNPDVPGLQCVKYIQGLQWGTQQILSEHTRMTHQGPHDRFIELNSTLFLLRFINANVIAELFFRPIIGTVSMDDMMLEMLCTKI
# SF1 AF2mut Luc – counter-screen for DAX1 inhibitors: nonselective inhibitors with SF-1 AF2 mutant; HEK293 StAR-luciferase, luminescence; actives 78% (n = 2,400); shares compounds with DAX1 inh-1; inhibition, % at 6.8 µM; AID 652136;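 active = inhibition above the mean of all tested compounds plus 3 SD, cut at about 3% in these data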;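 note: 0% = DAX-1 transfected cells with DMSO and 100% = cells without DAX-1 with DMSO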
# LXR ag – activates human LXR-beta, counter-screen for hcDAF-12 agonists; activation, % at 6.8 µM; shares compounds with hcDAF-12 act; HEK293 Gal4-LXR tk-luc reporter, luminescence, 24 h; normalized: DMSO 0%, positive control 100%; 3,400 tested, under 10 active;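 active = mean percent activation of the reporter above a cutoff set as the average over tested compounds plus their standard deviation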
# hcDAF12 conf – hcDAF-12 agonism, confirmation assay; activation, % at 6.8 µM; shares compounds with hcDAF-12 act; HEK293 hcDAF-12 lit1-tk-luc reporter, luminescence; % of Δ7-dafachronic acid response; AID 743032; actives 61% (n = 3,400);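 active = mean activation across triplicate tests above the threshold derived from the earlier primary screen, cut at about 5.5% in these data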;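 note: 0% = DMSO only wells and 100% = 3 µM Δ7-dafachronic acid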
# hgDAF12 ag – hgDAF-12 agonism, confirmation assay. shares compounds with hgDAF12 agonist. HEK293 GAL4-hgDAF12 luciferase reporter, agonist mode; percent of butyrate response. activation, % at 6.8 µM. actives 80% (n = 3,300). AID 743050;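 active = mean activation over triplicate wells above the hit cutoff derived from the earlier primary screen, cut at about 11% in these data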;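 note: 0% = DMSO low control and 100% = 2 mM sodium butyrate high control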
# LXRb DAF12 ctr – counter-screen for DAF-12 agonists: agonists of human LXR-beta | shares compounds with hgDAF12 agonist | HEK293 Gal4-LXR luciferase reporter, 24 h | activation, % at 6.8 µM | 3,300 tested, under 10 active;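 active = mean activation of the triplicate above a set limit carried over from the primary screen, none filed active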
# Active calls of the source: *; nt = no result given. An excerpt weighted towards active compounds, which were near 4.8% of everything screened.
SMILES,DAX1 inh-1,ssDAF-12 act,hcDAF-12 act,hgDAF12 agonist,DAX1 inh-2,SMARCA2 act,DAX1 inh confirm,SF1 AF2mut Luc,hgDAF12 ag,LXRb DAF12 ctr,others
CCCC12CN3CCN(CC(C3)/C1=N\NC(=O)Nc1ccccc1)C2,0,-1,1,1,0,0,nt,nt,nt,nt,
CS(=O)(=O)Nc1ccc(-c2nnc3n2CCCCC3)cc1,0,-1,-1,4,0,-1,nt,nt,nt,nt,
CN(C)c1ccc(-c2nnc(-c3cccs3)o2)cc1,5.8*,1,5,20*,4.4*,3,15*,5.9*,17*,1,
CC(OC(=O)c1ccc2ccccc2c1)C(=O)N(C)Cc1ccccc1 (stereo unspecified),1,-1,-2,1,1,-1,nt,nt,nt,nt,
CCOc1ccc(N(CC(=O)Nc2ccccc2)S(C)(=O)=O)cc1,1,-1,2,4,1,2,nt,nt,nt,nt,
CN(C)CCCOC(=O)N1c2ccccc2C=Cc2ccccc21,0,-2,-1,0,0,0,nt,nt,nt,nt,
N/C(=N\OC(=O)COc1ccc(Cl)cc1Cl)c1ccccn1,5.3*,0,6.4*,16*,-1,0,19*,7.2*,15*,1,
c1csc(-c2cn3ccc4ccccc4c3n2)c1,4.8*,2.5*,14*,17*,2,4,8.3*,5.4*,18*,1,LXR ag=1;hcDAF12 conf=15*
COc1ccccc1OCCCN1CCC(C(O)(c2ccccc2)c2ccccc2)CC1,0,-1,1,-3,nt,-4,nt,nt,nt,nt,
Cc1ccc(NC(=O)CCCNC(=O)c2ccc(Cl)cc2)nc1,1,-1,0,4,1,2,nt,nt,nt,nt,
COc1ccc(CSc2nc3nc(C)cc(C)n3n2)cc1F,0,-2,-2,-2,0,-1,nt,nt,nt,nt,
CC1Sc2ccc(C(=O)Nc3ncccc3O)cc2NC1=O (stereo unspecified),13*,0,5,18*,2,5,8.3*,3.2*,15*,1,
Nc1nc(NCCCN2CCOCC2)nc(Nc2ccc(F)cc2)c1[N+](=O)[O-],0,-1,-2,0,0,0,nt,nt,nt,nt,
CC(OC(=O)Cn1cnc2c1c(=O)n(C)c(=O)n2C)C(=O)NC(C)c1ccc(Cl)cc1Cl (stereo unspecified),1,-1,0,2,-1,-1,nt,nt,nt,nt,
CC1(C)CC(=O)c2c(O)cc(OCc3ccc(Br)cc3)cc2O1,4.6*,0,5,14*,4,4,13*,8.9*,9,1,
COc1ccc(N2c3ccccc3CN(Cc3ccccc3)CC2Cc2cc(OC)c(OC)c(OC)c2)cc1 (stereo unspecified),2,-2,-1,4,1,-4,nt,nt,nt,nt,
Cc1ccc(NC(=O)N2CCc3ccccc3C2)cc1C,6.6*,-1,4,14*,2,4,8.6*,5.5*,13*,0,
CCNC(=S)NNC(=O)c1cc(-c2ccc(OCC)cc2)nc2ccccc12,7.7*,1.3*,9.0*,16*,-5,7,17*,8.6*,25*,1,LXR ag=2;hcDAF12 conf=12*
